Test results as given in PubChem BioAssay.
Unmarked numbers belong to inactive results. For some assays here: Results with a measured potency or affinity are listed apart. Active and inactive are the calls of the source. Unless noted, no rule for the calls is given here.

Legend:
[1] = antimalarial activity against Dd2 strain (AID 2302;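 active = growth inhibition above 50% at the single 2 µM test dose, taken to imply half-maximal potency below 2 µM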;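 also: 0% = DMSO untreated growth and 100% = chloroquine plus artemisinin killed control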); conditions: P. falciparum Dd2 in RBCs, LDH growth readout, 72 h; at 2 µM; active compounds read high
[2] = HepG2 cytotoxicity, primary screen, cytotoxicity control for P. falciparum antimalarial project, cell-based, ATP luminescence (AID 2303;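 active = inhibition above 50%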;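 also: 0% = DMSO wells and 100% = digitonin-killed cells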); conditions: HepG2 viability, 24-48 h, at 10 µM, active compounds read high
[3] = target: L-lactate dehydrogenase (Plasmodium falciparum (isolate CDC / Honduras)) (UniProt Q27743); test: PfLDH activity inhibition – cell lysate, 3D7 strain, counter-screen for P. falciparum growth inhibition project (AID 2304);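 also: 0% = vehicle and 100% = reference inhibitor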; conditions: P. falciparum 3D7 crude extract, LDH APAD/NBT absorbance; at 2 µM; active compounds read high
[4] = inhibition of 3D7 malaria parasite growth – strain 3D7 (AID 2306);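 also: 0% = DMSO wells and 100% = chloroquine plus artemisinin control wells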; conditions: P. falciparum 3D7 erythrocytic growth, LDH absorbance, 72 h; at 2 µM; active compounds read high
[5] = target: Calcium-dependent protein kinase 1 (Plasmodium falciparum (isolate 3D7)) (UniProt P62344); test: PfCDPK1 kinase inhibitors, biochemical, TCAMS library (AID 1159585; cut-off not given, nearly all actives have IC50 up to about 0.98 µM;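 also: inhibitors leave more ATP so luminescence rises with inhibition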); conditions: recombinant PfCDPK1, Kinase-Glo ATP depletion luminescence
[6] = target: Plasmodium falciparum protein kinase 6 (PK6, PF3D7_1337100) (UniProt Q8IDW1); test: PfPK6 kinase inhibitors, biochemical, TCAMS library (AID 1159586); conditions: recombinant PfPK6, Kinase-Glo ATP depletion luminescence
[7] = target: Protein kinase 7 (PK7), Plasmodium falciparum 3D7 (PF3D7_0213400) (UniProt Q7YTF7); test: inhibition of Plasmodium PK7 catalytic activity – biochemical, TCAMS antimalarial set, Kinase-Glo luminescence (AID 1159587); conditions: recombinant PfPK7, Kinase-Glo ATP depletion luminescence
[8] = target: Calcium-dependent protein kinase 4 (Plasmodium falciparum (isolate 3D7)) (UniProt Q8IBS5); test: PfCDPK4 kinase inhibitors, biochemical, TCAMS library (AID 1159588; cut-off not given, nearly all actives have IC50 up to about 0.91 µM); conditions: recombinant PfCDPK4, Kinase-Glo ATP depletion luminescence
Calcium-dependent protein kinase 4 (Plasmodium falciparum (isolate 3D7)), sequence (Q8IBS5 whole entry, looked up): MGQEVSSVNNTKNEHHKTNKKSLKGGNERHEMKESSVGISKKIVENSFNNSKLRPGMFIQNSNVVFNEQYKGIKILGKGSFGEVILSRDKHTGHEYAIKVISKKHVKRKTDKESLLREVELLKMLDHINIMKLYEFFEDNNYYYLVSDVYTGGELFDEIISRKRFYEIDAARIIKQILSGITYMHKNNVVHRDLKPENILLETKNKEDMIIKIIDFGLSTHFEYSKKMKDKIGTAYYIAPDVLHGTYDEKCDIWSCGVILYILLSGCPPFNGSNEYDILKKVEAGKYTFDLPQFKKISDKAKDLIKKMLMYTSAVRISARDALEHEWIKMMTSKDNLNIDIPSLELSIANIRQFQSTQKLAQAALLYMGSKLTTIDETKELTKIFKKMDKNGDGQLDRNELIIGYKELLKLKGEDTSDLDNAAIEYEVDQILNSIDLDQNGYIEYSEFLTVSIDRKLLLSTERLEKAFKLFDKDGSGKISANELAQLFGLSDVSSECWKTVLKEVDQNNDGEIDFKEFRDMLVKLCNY

Plasmodium falciparum protein kinase 6 (PK6, PF3D7_1337100), sequence (Q8IDW1 1-305): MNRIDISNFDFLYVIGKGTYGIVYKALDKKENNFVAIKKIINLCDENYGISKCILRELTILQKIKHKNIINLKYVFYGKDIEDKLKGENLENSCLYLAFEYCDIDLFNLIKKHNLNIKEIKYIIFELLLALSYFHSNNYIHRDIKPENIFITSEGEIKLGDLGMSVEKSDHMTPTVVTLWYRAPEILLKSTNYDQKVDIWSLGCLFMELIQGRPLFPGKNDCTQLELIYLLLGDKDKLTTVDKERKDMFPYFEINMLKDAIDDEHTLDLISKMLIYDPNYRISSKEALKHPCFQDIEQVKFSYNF
Protein kinase 7 (PK7), Plasmodium falciparum 3D7 (PF3D7_0213400), sequence (Q7YTF7 1-343): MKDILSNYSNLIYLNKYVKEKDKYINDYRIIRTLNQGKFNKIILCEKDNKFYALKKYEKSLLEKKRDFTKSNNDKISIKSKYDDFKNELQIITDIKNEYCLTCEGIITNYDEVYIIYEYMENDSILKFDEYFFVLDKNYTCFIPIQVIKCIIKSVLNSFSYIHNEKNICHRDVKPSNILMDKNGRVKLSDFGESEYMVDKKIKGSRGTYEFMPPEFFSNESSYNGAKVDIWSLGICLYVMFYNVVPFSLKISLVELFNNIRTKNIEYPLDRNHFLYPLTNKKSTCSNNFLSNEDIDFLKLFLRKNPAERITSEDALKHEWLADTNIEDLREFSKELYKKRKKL
L-lactate dehydrogenase (Plasmodium falciparum (isolate CDC / Honduras)), sequence (Q27743 whole entry, looked up): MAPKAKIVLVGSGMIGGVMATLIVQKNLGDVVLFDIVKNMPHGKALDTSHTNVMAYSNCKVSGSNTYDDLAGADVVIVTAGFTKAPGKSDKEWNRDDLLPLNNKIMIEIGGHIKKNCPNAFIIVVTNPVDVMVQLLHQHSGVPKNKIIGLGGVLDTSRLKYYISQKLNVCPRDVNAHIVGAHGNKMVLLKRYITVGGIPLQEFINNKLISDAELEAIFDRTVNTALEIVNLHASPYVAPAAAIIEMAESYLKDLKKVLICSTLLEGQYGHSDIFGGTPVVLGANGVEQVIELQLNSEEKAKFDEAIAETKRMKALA
Calcium-dependent protein kinase 1 (Plasmodium falciparum (isolate 3D7)), sequence (P62344 whole entry, looked up): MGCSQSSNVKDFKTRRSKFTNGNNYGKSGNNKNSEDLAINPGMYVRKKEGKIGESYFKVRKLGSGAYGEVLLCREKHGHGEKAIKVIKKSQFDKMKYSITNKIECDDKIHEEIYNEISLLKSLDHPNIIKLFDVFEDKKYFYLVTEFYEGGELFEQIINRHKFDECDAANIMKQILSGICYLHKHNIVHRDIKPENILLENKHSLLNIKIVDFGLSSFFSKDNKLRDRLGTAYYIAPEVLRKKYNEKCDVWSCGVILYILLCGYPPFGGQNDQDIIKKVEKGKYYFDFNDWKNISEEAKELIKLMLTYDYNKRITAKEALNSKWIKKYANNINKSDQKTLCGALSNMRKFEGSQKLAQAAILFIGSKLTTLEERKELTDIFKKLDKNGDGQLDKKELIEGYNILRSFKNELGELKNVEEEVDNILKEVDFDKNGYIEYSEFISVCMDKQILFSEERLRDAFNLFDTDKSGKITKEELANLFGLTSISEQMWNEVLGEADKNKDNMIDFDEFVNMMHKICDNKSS

SMILES	growth inhibition [1]	inhibition [2]	inhibition [3] [%]	growth inhibition [4]	outcome [5]	outcome [6]	outcome [7]	outcome [8]
CCCCCCN1CCC(NCc2cccc(-n3ccnc3)c2)CC1	101% (active)	3%	5	103% (active)	inactive	inactive	inactive	inactive
COc1cccc(C(=O)Nc2ccc(S(=O)(=O)c3cc4c(cc3OC)CCN(C)CC4)cc2)c1	3%	-11%	-1	86% (active)	inactive	inactive	inactive	inactive
Cn1nc(C(F)(F)F)c(-c2ccc(Br)cc2)c1NC(=O)Nc1ccc(F)cc1F	99% (active)	16%	0	99% (active)	inactive	inactive	inactive	inactive
CCCN(CCC)C(=O)c1cc(C(=O)N[C@@H](Cc2ccccc2)[C@H](O)CNC2CC2)cc(N2CCCCS2(=O)=O)c1	98% (active)	-3%	0	100% (active)	inactive	inactive	inactive	inactive
OC1CCCN(Cc2cccc(-c3ccc(-c4nc5ccc(F)cc5[nH]4)cc3)c2)C1 (stereo not given)	42%	16%	-4	101% (active)	inactive	inactive	inactive	inactive
Nc1c2c(nc3ccc(NC(=O)CCCc4ccccc4)cc13)CCCC2	42%	73% (active)	-1	101% (active)	inactive	inactive	inactive	inactive
O=C(Nc1cccc(-c2cccc(-c3nc4ccc(C(F)(F)F)cc4[nH]3)c2)c1)c1ccoc1	61% (active)	32%	-2	99% (active)	inactive	inactive	inactive	inactive
Nc1cccc(CNCc2cccc(-c3ccc(-c4nc5ccc(C(F)(F)F)cc5[nH]4)cc3)c2)c1	98% (active)	6%	1	101% (active)	inactive	inactive	inactive	inactive
COc1ccc2nc(C)cc(NC3Cc4ccccc4C3)c2c1	13%	20%	5	98% (active)	inactive	inactive	inactive	inactive
CN1CCN(CCCN(Cc2cccc(-c3ccc(CNC4CCCC4)cc3)c2)C(=O)CCC2CCCC2)CC1	84% (active)	16%	-1	97% (active)	inactive	inactive	inactive	inactive
COCCNCc1ccc(-c2ccc3c(Nc4ccc(Cl)cc4F)ccnc3c2)o1	100% (active)	15%	-2	100% (active)	inactive	inactive	inactive	inactive
COc1ccc2nccc(NC(=O)OC3CCC(NCc4ccc5c(n4)NC(=O)CS5)CC3)c2c1 (stereo not given)	39%	9%	-6	98% (active)	inactive	inactive	inactive	inactive
CCCc1cc(OC)c(CC2c3cc(O)c(C)cc3CCN2C)cc1OC (stereo not given)	89% (active)	32%	-2	99% (active)	inactive	inactive	inactive	inactive
CCCNCc1c(O)ccc2c(CNCCC)c(O)ccc12	9%	24%	-1	101% (active)	inactive	inactive	inactive	inactive
COc1ccc2c(OC)ccc(CNCCCCCCNCc3ccc(OC)c4ccc(OC)cc34)c2c1	98% (active)	100% (active)	-3	102% (active)	inactive	inactive	inactive	inactive
Cc1cc(N2CCN(CC3CCCCC3)CC2)nc(Nc2ccc(Br)cc2)n1	16%	-1%	-6	91% (active)	inactive	inactive	inactive	inactive
Cc1cc(NCCC(=O)Nc2ccccc2)nc(NCCc2cccnc2)n1	4%	-1%	-2	84% (active)	inactive	inactive	inactive	inactive
CC(C)Oc1ccccc1-c1csc(C(=O)NCC2CCN(Cc3ccc(C(C)(C)C)cc3)C2)c1 (stereo not given)	45%	59% (active)	2	90% (active)	inactive	inactive	inactive	inactive
OCCNc1nc(Nc2ccc(F)cc2)nc2ccccc12	73% (active)	10%	3	94% (active)	inactive	inactive	inactive	inactive
CC(CNc1nc(NCC(c2ccccc2)c2ccccc2)c2[nH]cnc2n1)c1ccccc1 (stereo not given)	24%	5%	-8	93% (active)	inactive	inactive	inactive	inactive

SMILES	growth inhibition [1]	inhibition [2]	inhibition [3] [%]	growth inhibition [4]	outcome [5]	outcome [6]	outcome [7]	outcome [8]
COc1cccc(-c2ccc(C(=O)NC3CCN(Cc4ccc(C(C)(C)C)cc4)CC3)s2)c1	23%	43%	-2	85% (active)	inactive	inactive	inactive	inactive
CCCc1c(C(=O)OCC)c2cc(O)ccc2n1-c1ccc(OC)cc1	99% (active)	-2%	0	100% (active)	inactive	inactive	inactive	inactive
COc1ccc2nccc([C@@H](O)CN3CCC(NCc4cc5c(cc4F)SCC(=O)N5)CC3)c2n1	27%	14%	3	96% (active)	inactive	inactive	inactive	inactive
COc1ccc(C(=O)CCC(=O)N(Cc2ccc(-c3ccc(CNCCc4ccccc4)cn3)cc2)C(C)CN(C)C)cc1F (stereo not given)	57% (active)	20%	-4	98% (active)	inactive	inactive	inactive	inactive
CC(C)N1CCC(N(Cc2ccc(-c3ccc(Cl)cc3)cc2)C(=O)Cn2c(CCc3cccc(F)c3F)nc(=O)c3ccccc32)CC1	70% (active)	61% (active)	5	86% (active)	inactive	inactive	inactive	inactive
O=C1OC2(CN1CC1CCN(Cc3ccc(O)c(Cl)c3)CC1)c1ccccc1-c1ccccc12	96% (active)	32%	0	97% (active)	inactive	inactive	inactive	inactive
Cc1ccc2nc(C)cc(NN=Cc3ccc([N+](=O)[O-])o3)c2c1	99% (active)	15%	-4	101% (active)	inactive	inactive	inactive	inactive
Cc1nc2ccc3ccc(CN(C)c4ccc(C(=O)N[C@@H](CCC(=O)O)C(=O)O)cc4)cc3c2c(=O)[nH]1	27%	42%	1	95% (active)	inactive	inactive	inactive	inactive
CC(C)(Cc1ccc(Cl)cc1)NCCCCCCNCCc1ccc(O)c(O)c1	-7%	45%	-8	90% (active)	inactive	inactive	inactive	inactive
COc1ccc(CNCc2ccc(-c3cccc(-c4nc5ccc(F)cc5[nH]4)c3)cc2)cc1	94% (active)	33%	3	102% (active)	inactive	inactive	inactive	inactive
COc1ccc2[nH]c3ccccc3c(=O)c2c1	75% (active)	0%	2	87% (active)	inactive	inactive	inactive	inactive
COc1ccccc1NC(=O)Nc1ccc(-c2ccc(-c3nc4c(C)cccc4[nH]3)s2)cc1	99% (active)	71% (active)	0	100% (active)	inactive	inactive	inactive	inactive
CC(C)NCc1ccc(-c2ccc(NS(=O)(=O)c3cccc4cccnc34)cc2)cc1	45%	27%	-4	90% (active)	inactive	inactive	inactive	inactive
Cn1cnc(CCNC(=O)c2ccc(-c3cccc(-c4nc5ccc(C(F)(F)F)cc5[nH]4)c3)cc2)c1	93% (active)	25%	3	101% (active)	inactive	inactive	inactive	inactive
O=C(N[C@H]1CCN(Cc2ccc(OC3CCN(Cc4ccccc4)CC3)c(Cl)c2)C1)c1ccc(Cl)c(Cl)c1	11%	59% (active)	0	99% (active)	inactive	inactive	inactive	inactive
Cc1cccc(CNc2nc(C)cc(NCCC(=O)NCc3cccc(F)c3)n2)c1	13%	23%	-1	84% (active)	inactive	inactive	inactive	inactive
CC(=O)Nc1ccc(C(=O)Nc2cccc(-c3cccc(-c4nc5ccc(C(F)(F)F)cc5[nH]4)c3)c2)cn1	97% (active)	8%	-2	101% (active)	inactive	inactive	inactive	inactive
Cc1ccc(CNC(=O)c2ccc(CN3CCCN(Cc4ccsc4)CC3)cc2)cc1	-1%	16%	5	93% (active)	inactive	inactive	inactive	inactive
Cc1ccc(OCCCCON2C(N)=NC(N)=NC2(C)C)cc1C	97% (active)	61% (active)	-3	94% (active)	inactive	inactive	inactive	inactive
COc1ccc(S(=O)(=O)N2CCC(NS(=O)(=O)c3ccc(F)cc3)CC2)cc1	-3%	3%	0	80% (active)	inactive	inactive	inactive	inactive
